# Source: PubChem BioAssay
# Activity calls are given as the source filed them.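 Rule for the calls, unless noted: active = inhibition above 20% together with a positive visual image hit; inconclusive = visual image hit but inhibition not above 20%; inactive = no visual image hit.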
# Key:
# [1] = inhibitors of TNFa-induced NFkB p65 translocation, primary screen, imaging, HUVEC, MLSMR starter and 10KST1 sets (AID 438); conditions: HUVEC TNFa-induced p65 nuclear translocation; cell count: measured here: nuclei count (cytotoxicity indicator), at 2.08 µM; inhibition: at 2 µM, stronger effect = higher value, 0% TNFa-plus-vehicle, 100% no-TNFa wells;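 note: compound added about 3h40 before a 20 min TNFalpha stimulation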;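 for inhibition: signal is the nuclear over cytoplasmic p65 intensity ratio per well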
# [2] = inhibitors of mutant huntingtin aggregation, primary screen, imaging, exon1htt(103Q)mCFP cells, high-content imaging (AID 483;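 active = visual image review flags a hit and inhibition of aggregation exceeds 20%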;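 note: compound exposure lasted 3 days before fixation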;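 for nuclei count: percent of the per-plate median nuclei count of sample wells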); conditions: exon1htt(103Q)mCFP cell line, aggregate imaging, at 2 µM; inhibition of aggregation: stronger effect = higher value; nuclei count: measured here: cell count, toxicity
# [3] = inhibitors of E-selectin induction by TNFa, primary screen, imaging, HUVEC, immunofluorescence, MLSMR starter and 10KST1 sets (AID 487;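 active = visually confirmed hit in the image check and inhibition above 20%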;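 for inhibition: signal is fraction of cell area covered by stained E-selectin grains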;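 for nuclei count: 100% = median nuclei count of all wells on the same plate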); conditions: HUVEC TNFalpha-induced E-selectin immunofluorescence imaging, at 2 µM; inhibition: stronger effect = higher value; nuclei count: measured here: cell number, toxicity
# [4] = biological target: Voltage-gated potassium channel subunit beta-2 (Rattus norvegicus) (UniProt P62483); test: KvBeta enzyme negative modulators, primary screen, biochemical, NADPH fluorescence (AID 622;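 active = fluorescence slope higher than the sample average by over 3 SD, cut at about -0.22 in these data, passing the limit was not always enough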;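 note: slope of raw intensity against log time taken from 70 to 1610 s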); conditions: recombinant KvBeta, 4-cyanobenzaldehyde reduction, at 10 µM, stronger effect = higher value
# [5] = biological target: Voltage-gated potassium channel subunit beta-2 (Rattus norvegicus) (UniProt P62483); test: KvBeta positive modulators, primary screen, biochemical, NADPH fluorescence (AID 623;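 active = NADPH fluorescence slope more negative than the mean of all samples by about 3 SD, 99.7% confidence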;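 note: fluorescence intensity change per second fitted from 20 to 320 s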); conditions: Recombinant KvBeta, NADPH fluorescence decrease slope, 10 min; at 10 µM; stronger effect = lower value
# [6] = biological target: Alpha-2C adrenergic receptor (Homo sapiens) (UniProt P18825); test: modulators of alpha2C/GIRK thallium flux, primary screen, cell-based, HEK293 alpha2C/GIRK1/2 (AID 624;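 active = fluorescence slope after compound addition differing from the mean of all screened samples at 99.7% confidence, in either direction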;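 note: slope of fluorescence ratio to pre-addition baseline per second over 15 to 24 s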); conditions: thallium flux BTC fluorescence, at 10 µM, actives lie on both sides
# [7] = inhibitors of Sendai virus-induced IRF3 signaling, primary screen, TLR/RLR signaling modifier project, cell-based, Sendai virus stimulus, luciferase, 10K MLSCN set (AID 602276;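 active = inhibition at or above 50% at 10 µM; inactive = inhibition below 50%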;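 note: firefly luciferase from ISG56 promoter only with Renilla not read in this screen; 0% = Sendai virus plus DMSO and 100% = medium plus DMSO without virus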); conditions: HEK293 RL24 IRF3 luciferase reporter, at 10 µM, stronger effect = higher value
# [8] = inhibitors of poly I:C-induced TLR3 signaling, primary screen, cell-based, poly I:C stimulus, luciferase, 10K MLSCN set (AID 602277;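 active = inhibition of the reporter signal at or above 50%; inactive = inhibition below 50%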); conditions: HEK293-TLR3 RL24 IRF3 luciferase reporter, at 10 µM, stronger effect = higher value
# Voltage-gated potassium channel subunit beta-2 (Rattus norvegicus), sequence (P62483 whole entry, looked up): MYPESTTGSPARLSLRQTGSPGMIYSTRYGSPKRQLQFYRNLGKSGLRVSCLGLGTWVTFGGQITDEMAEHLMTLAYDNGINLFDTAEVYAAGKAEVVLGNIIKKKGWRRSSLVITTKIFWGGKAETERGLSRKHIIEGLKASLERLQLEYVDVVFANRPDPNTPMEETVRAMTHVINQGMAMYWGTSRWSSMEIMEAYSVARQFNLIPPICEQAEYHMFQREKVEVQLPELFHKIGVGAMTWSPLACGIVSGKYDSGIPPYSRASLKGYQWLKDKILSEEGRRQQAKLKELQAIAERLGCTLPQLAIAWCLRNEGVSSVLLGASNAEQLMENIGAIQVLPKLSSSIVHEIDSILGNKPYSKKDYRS
# Alpha-2C adrenergic receptor (Homo sapiens), sequence (P18825 whole entry, looked up): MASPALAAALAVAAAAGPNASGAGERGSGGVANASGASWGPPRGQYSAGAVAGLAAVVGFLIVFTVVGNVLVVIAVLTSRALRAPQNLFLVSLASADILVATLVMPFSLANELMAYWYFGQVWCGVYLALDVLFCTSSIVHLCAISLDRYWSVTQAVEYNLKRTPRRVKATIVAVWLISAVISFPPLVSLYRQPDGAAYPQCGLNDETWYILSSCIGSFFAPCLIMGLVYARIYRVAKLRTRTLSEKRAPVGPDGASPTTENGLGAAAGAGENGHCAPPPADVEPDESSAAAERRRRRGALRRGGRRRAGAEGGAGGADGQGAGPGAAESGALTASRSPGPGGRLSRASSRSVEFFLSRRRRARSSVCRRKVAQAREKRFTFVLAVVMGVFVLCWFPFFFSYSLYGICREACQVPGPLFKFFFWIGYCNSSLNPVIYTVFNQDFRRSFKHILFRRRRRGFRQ
Structure (SMILES),cell count [1],inhibition [1],inhibition of aggregation [2],nuclei count [2] [%],inhibition [3],nuclei count [3] [%],fluorescence slope [4],NADPH fluorescence slope [5],slope [6],inhibition [7],inhibition [8]
CC(C)c1nnc(SCC(=O)NCc2ccco2)n1C,248,2.2% (inactive),-12.1% (inactive),77,21.4% (inactive),86.7,-0.485 (inactive),1.5e-05 (inactive),0.00695 (inactive),3.77% (inactive),97.8% (active)
COc1ccc(C2C(C(=O)NCCN3CCOCC3)c3ccccc3C(=O)N2C2CCCCC2)cc1 (stereo not drawn),334,10.1% (inactive),12.7% (inactive),111,-93.5% (inactive),111,-0.611 (inactive),-2.8e-05 (inactive),0.00399 (inactive),30.2% (inactive),26% (inactive)
O=C(O)c1cc2c(s1)CCCC2,473,6.3% (inactive),8.1% (inactive),100,15.7% (inactive),111,-0.383 (inactive),-2.9e-06 (inactive),0.00578 (inactive),4.53% (inactive),8.58% (inactive)
CC1CCc2nn(CC(=O)NCCN3CCCCC3C)cc2C1 (stereo not drawn),621,12% (inactive),-27.1% (inactive),106,-11.5% (inactive),108,-0.62 (inactive),6.4e-06 (inactive),0.00605 (inactive),7.09% (inactive),33.8% (inactive)
CC(C)c1ncc(C(O)c2cccc3ccccc23)n1C (stereo not drawn),640,-10.5% (inactive),11.4% (inactive),75.8,-10.8% (inactive),123,-0.494 (inactive),-6.2e-05 (inactive),0.00406 (inactive),-12.7% (inactive),-7.56% (inactive)
CCOC(=O)N1CCN(Cc2nc3c(c(=O)n(C)c(=O)n3C)n2Cc2ccccc2)CC1,598,2.9% (inactive),-8.1% (inactive),120,0.1% (inactive),115,-0.538 (inactive),-3.9e-05 (inactive),0.00607 (inactive),9% (inactive),14.8% (inactive)
Cc1occc1C(=O)Nc1nnc(C2CCCCC2)s1,356,7.6% (inactive),-8.9% (inactive),108,14% (inactive),106,-0.526 (inactive),-1.5e-05 (inactive),0.00511 (inactive),-0.797% (inactive),-13.3% (inactive)
COc1ccc(CCn2c(C)cc(C(=O)CSc3nnnn3C)c2C)cc1,441,-1.5% (inactive),-14.4% (inactive),131,-45.2% (inactive),110,-0.412 (inactive),4.6e-05 (inactive),0.00361 (inactive),0.703% (inactive),-19.8% (inactive)
CCn1c(=O)c(C(=O)NCCc2ccccc2)c(O)c2ccccc21,724,-0.3% (inactive),-18.1% (inactive),96.4,-9.2% (inactive),104,-0.302 (inactive),-2.8e-06 (inactive),0.0106 (inactive),18.3% (inactive),12.5% (inactive)
C=CCOc1nc(N(C)C)nc(N(C)C)n1,569,3.6% (inactive),-3.6% (inactive),103,-138% (inactive),96,-0.595 (inactive),-3.9e-05 (inactive),0.00356 (inactive),10.6% (inactive),10.6% (inactive)
O=c1c(-c2ccc(Br)cc2)coc2c(CN3CCOCC3)c(O)ccc12,557,-2.4% (inactive),-1.6% (inactive),102,-9.2% (inactive),118,-0.0321 (active),3.3e-05 (inactive),0.00611 (inactive),2.64% (inactive),-17.1% (inactive)
O=C1NC2=C(C(=O)CCC2)C(c2ccc3ncccc3c2)N1 (stereo not drawn),513,1.5% (inactive),1.9% (inactive),126,-13.9% (inactive),116,-0.541 (inactive),-5e-05 (inactive),0.00696 (inactive),9.39% (inactive),8.99% (inactive)
COc1ccc(N2CCN(CCNC(=O)CCS(=O)(=O)c3cccc4nsnc34)CC2)cc1,747,-6.4% (inactive),-23% (inactive),101,15% (inactive),109,-0.598 (inactive),-3.9e-05 (inactive),0.00466 (inactive),16.8% (inactive),15.8% (inactive)
CCOc1ccccc1N1Cc2cc(C)c(C)cc2C1,576,2.9% (inactive),22.5% (inactive),110,-9% (inactive),118,-0.543 (inactive),1.2e-05 (inactive),0.00798 (inactive),-0.273% (inactive),-2.86% (inactive)
O=C(NC1CCCCC1)C(c1ccccc1)N(Cc1ccco1)C(=O)Cn1cnc2ccccc21 (stereo not drawn),375,-1.6% (inactive),-19.6% (inactive),114,-70.5% (inactive),108,-0.586 (inactive),-3.7e-05 (inactive),0.00243 (inactive),9.18% (inactive),20.8% (inactive)
COc1cc(S(=O)(=O)N2CCOCC2)ccc1NC(=O)COC(=O)C12CC3CC(CC(C3)C1)C2,533,-24.9% (inactive),-8.6% (inactive),108,27.1% (inactive),89.4,-0.258 (inactive),2.4e-06 (inactive),0.00665 (inactive),8.59% (inactive),19.8% (inactive)
C(=N\c1c(-c2ccccc2)nc2n1CCS2)/c1ccccc1,594,-22.1% (inactive),-0.7% (inactive),86,18.8% (inactive),43.9,-0.458 (inactive),-3.7e-05 (inactive),0.00231 (inactive),0.61% (inactive),10.6% (inactive)
CS(=O)(=O)N1CCN(c2ccccc2NC(=O)c2cccs2)CC1,629,0.5% (inactive),-6.7% (inactive),105,-0.6% (inactive),89.5,-0.501 (inactive),1.2e-05 (inactive),0.00365 (inactive),11.6% (inactive),18.8% (inactive)
CCCCCCC(C)n1[nH]c(=O)c2c(C)cc(=O)[nH]c21 (stereo not drawn),675,8.2% (inactive),-12.3% (inactive),105,-6.2% (inactive),91.9,-0.61 (inactive),-1.7e-05 (inactive),0.00325 (inactive),3.89% (inactive),-2.25% (inactive)
Cc1cccc(OCC(=O)N(Cc2cccs2)C2CCS(=O)(=O)C2)c1C (stereo not drawn),220,2.4% (inactive),0.4% (inactive),88.1,-142% (inactive),112,-0.639 (inactive),-3.9e-05 (inactive),0.00768 (inactive),13.8% (inactive),16.1% (inactive)
CC(C)Nc1ncnc2c1cnn2-c1ccccc1,681,-6.7% (inactive),-56.3% (inactive),3.7,-1.2% (inactive),114,-0.589 (inactive),-2e-05 (inactive),0.00563 (inactive),-54.7% (inactive),-180% (inactive)
Cc1cc(OCC(=O)NCCO)cc(C)c1Cl,419,-2.3% (inactive),11.1% (inactive),73.3,28.3% (inactive),92.3,-0.428 (inactive),2.8e-05 (inactive),0.00371 (inactive),-0.456% (inactive),24.5% (inactive)
CCCc1ccc(S(=O)(=O)NCCc2ccncc2)cc1,352,-15.7% (inactive),-25.5% (inactive),109,-94.2% (inactive),121,-0.585 (inactive),-2.4e-05 (inactive),0.00524 (inactive),-3.61% (inactive),-11.2% (inactive)
CCOC(=O)N1CCC(c2cc(=O)n3[nH]cc(C(=O)OC)c3n2)CC1,534,6.8% (inactive),-16.8% (inactive),58.3,7.4% (inactive),103,-0.541 (inactive),-1.8e-05 (inactive),0.00674 (inactive),16.5% (inactive),35.8% (inactive)
COc1ccc(Cl)cc1N1CC(c2nc3ccccc3[nH]2)CC1=O (stereo not drawn),542,1.4% (inactive),2% (inactive),114,1.9% (inactive),107,-0.607 (inactive),6.8e-06 (inactive),0.00704 (inactive),16.2% (inactive),16.9% (inactive)
Cc1nnc(SCc2nc3ccccc3s2)n1-c1ccccc1,394,-1% (inactive),-14.1% (inactive),83.9,-324% (inactive),153,-0.317 (inactive),7.5e-06 (inactive),0.005 (inactive),13.8% (inactive),-17.5% (inactive)
COc1cc(OC)cc(C(=O)N2c3ccc(F)cc3CCC2C)c1 (stereo not drawn),282,-4.7% (inactive),19% (inactive),83.6,-85.9% (inactive),103,-0.524 (inactive),-4.4e-05 (inactive),0.0061 (inactive),12.9% (inactive),21.8% (inactive)
CCSc1nnc(-c2cccs2)o1,413,-4.5% (inactive),-4.3% (inactive),110,21.6% (inactive),111,-0.369 (inactive),-4.4e-05 (inactive),0.00573 (inactive),-21.5% (inactive),-57.7% (inactive)
